Data: PubChem BioAssay AID504389 (National Center for Advancing Translational Sciences (NCATS), 2011)
Records with an inconclusive call do not appear. The source made the active and inactive calls. Calls follow the shape of the dose curve; as a rule, active = well fitted curve in the direction sought with a large enough effect; inconclusive = small, poorly fitted or top-dose-only effect, or effect the other way, or another doubt; inactive = no such curve, though single readings can be large or run the other way.

Each compound was assayed against Thyrotropin receptor (Homo sapiens) (UniProt P16473) (assay: qHTS Assay for Antagonists of the Thyroid Stimulating Hormone Receptor: SAR for Probe). Details: HEK293-TSHR, TSH-stimulated cAMP HTRF, 2 h; series mostly up to 57.5 µM.
Description: TSH is an alpha/beta heterodimeric glycoprotein hormone secreted from the anterior pituitary gland which belongs to the glycoprotein hormone family. The actions of TSH are mediated by a seven-transmembrane receptor, which upon TSH binding couples preferentially to the G-alpha (s) protein (Gs), resulting in activation of adenylate cyclase and increase in cyclic adenosine 3', 5' monophosphate (cAMP). The TSH receptor (THSR) is mainly expressed in thyroid follicular cells and regulates their growth and function. This cell based assay was conducted on a TSHR transfected HEK 293 cell line, measuring cAMP stimulation using antibody-based Homogeneous Time Resolved Fluorescence (HTRF). Our goal is to identify small molecules that will inhibit (antagonize) the thyroid-stimulating hormone receptor (TSHR), a member of the 7 transmembrane-spanning receptor (7TMR) family of cell surface receptors. TSHR-mediated hyperthyroidism is important in thyroid pathology. The development of small molecule antagonists of TSHR may lead to therapeutic approaches for TSHR-mediated hyperthyroidism caused by constitutively activating mutations or stimulating auto-antibodies associated with Graves' disease. Graves' disease is the leading cause of hyperthyroidism and is caused by autoantibodies that stimulate TSHR (TsAbs) causing thyroid growth and unregulated overproduction of thyroid hormones and existing treatments have liabilities (agranulocytosis). In addition, TSHRs are known to be expressed in multiple extrathyroidal tissues including bone, brain, kidney, testis, fat and cells of the immune system but the role of the TSHR in these tissues is not clear. Therefore, TSHR antagonists/inverse agonists could be used as probes of extrathyroidal TSHR function. Finally, TSHR inverse agonists, which are a subclass of antagonists that inhibit agonist-independent (or basal or constitutive) TSHR signaling, could be used to inhibit TSH-independent signaling in patients with recurrent or metastatic thyroid cancer who are receiving thyroid hormone to suppress TSH. The present assay presents confirmation data for analogues of series of interest in the primary screening assay.
An anti cAMP antibody contains a fluorescent cryptate tag (excitation 337 nm; emission 620 nm) and the acceptor is cAMP-d2 (excitation 620 nm; emission 665 nm). When antibody and cAMP-d2 interact and are excited by a 337 nm light, a FRET occurs resulting in emission at 665 nm. The assay is competition between cAMP-d2 and cAMP (from the cell lysate). The homogeneous protocol allows for one step dispense after stimulation that is automation friendly. Step, Parameter, Value, Description 1, Cells, 3 uL, 2000 TSHR freshly harvested cells/well 1536 TC treated White solid bottom plate (Cells resuspended in 10 mM HEPES buffered HBSS and 70 uM RO 20-1724) 2, Compound, 23 nL, Libraries and controls 3, Compound, 1 uL, EC80 TSH (4 nM final) 4, Time, 2 hours, 37C 5, Reagent, 2 uL, cAMP antibody diluted 1:20 in lysis buffer 6, Time, 30 minutes, Room temperature 7, Detector, HTRF settings, Viewlux

Thyrotropin receptor (Homo sapiens), sequence (P16473 whole entry, looked up): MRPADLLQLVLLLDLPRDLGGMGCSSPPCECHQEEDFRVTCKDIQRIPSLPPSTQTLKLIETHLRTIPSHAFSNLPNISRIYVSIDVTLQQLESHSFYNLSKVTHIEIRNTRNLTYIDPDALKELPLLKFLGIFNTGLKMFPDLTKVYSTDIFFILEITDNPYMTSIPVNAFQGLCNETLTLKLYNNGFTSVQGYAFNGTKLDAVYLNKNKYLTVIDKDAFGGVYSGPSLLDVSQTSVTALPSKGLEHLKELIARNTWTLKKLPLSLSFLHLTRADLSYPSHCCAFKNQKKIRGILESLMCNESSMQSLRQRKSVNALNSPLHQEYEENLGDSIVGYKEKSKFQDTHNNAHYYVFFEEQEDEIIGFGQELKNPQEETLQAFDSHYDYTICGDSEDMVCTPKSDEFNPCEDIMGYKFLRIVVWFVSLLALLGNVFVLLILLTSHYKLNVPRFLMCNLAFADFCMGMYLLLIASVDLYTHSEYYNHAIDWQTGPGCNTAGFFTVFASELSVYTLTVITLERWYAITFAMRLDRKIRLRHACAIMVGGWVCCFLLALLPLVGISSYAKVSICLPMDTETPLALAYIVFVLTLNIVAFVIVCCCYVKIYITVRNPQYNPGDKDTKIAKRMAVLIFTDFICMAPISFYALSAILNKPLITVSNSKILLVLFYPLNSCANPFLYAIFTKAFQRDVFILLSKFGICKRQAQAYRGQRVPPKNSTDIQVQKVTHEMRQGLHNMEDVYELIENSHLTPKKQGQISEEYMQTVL

Potency, inactive:
COc1ccc(C(=O)O)cc1COc1ccc(NC(C)=O)cc1
COc1ccc(C2Nc3ccccc3C(=O)N2Cc2ccccc2)cc1COc1ccc(NC(=O)c2ccccc2)cc1 (configuration not stated)
COc1ccc(-c2nc3ccccc3c(=O)n2Cc2ccco2)cc1COc1c(C)cccc1C
COc1ccc(CN2C(=O)c3ccccc3NC2c2ccc(OC)c(COc3c(C)cc(NC(C)=O)cc3C)c2)cc1 (configuration not stated)
COc1ccc(C2Nc3ccccc3C(=O)N2CCO)cc1COc1c(C)cc(NC(C)=O)cc1C (configuration not stated)
COc1ccc(C2Nc3ccccc3C(=O)N2Cc2ccccc2)cc1COc1c(C)cccc1C (configuration not stated)
COc1ccc(C2Nc3ccccc3C(=O)N2Cc2cccc(OC)c2OC)cc1COc1c(C)cc(NC(C)=O)cc1C (configuration not stated)
